VACV E9 pol inh: vaccinia E9 polymerase processive synthesis inhibition; actives 0.94% (n = 46,000); normalized absorbance, % (no concentration beside the values); in vitro processive DNA synthesis, absorbance read-out; active compounds read low; in the data active = normalized absorbance mostly below about 85%, no sharp cut-off; inactive = mostly above about 86%
Large screens that a line does not name were inactive. Many of the other results were omitted from the sample, so hits are more common in it than they were.

O=C(O)/C=C\C(=O)N1CCN(c2nc(-c3ccccc3)ns2)CC1	none
COC(=O)c1c2c(n3ccc(C)cc13)C(=O)c1ccccc1C2=O	none
COc1ccc2cc3cc(C(=O)NCc4ccco4)oc3nc2c1	none
COC(=O)c1nsc(Cl)c1Cl	none
O=C(NCC1CCCO1)c1ccc2c(Cl)c3c(nc2c1)CCCC3 (configuration not stated)	none
Cc1ccc(-c2csc3ncnc(SCCC(=O)O)c23)cc1	none
CC(=O)N(C)CCc1ccc(C)[n+]([O-])c1	none
Fc1ccc(C2Nc3ccc(OC(F)(F)F)cc3C3C=CCC32)cc1 (configuration not stated)	none
CCOc1cccc(=NC2CCCCC2)c2c(C)n(C)c(C)c12	VACV E9 pol inh 89
CCOP(=S)(OCC)SCSn1c(=O)oc2cc(Cl)ccc21	none
COc1ccc(C2=C(C#N)C(=O)OC2)cc1	none
O=C(Cc1ccc(Cl)cc1)c1ccc(Cl)cc1	VACV E9 pol inh 79
O=C(O)c1ccccc1C(=O)Nc1ccccc1F	none
COc1ccccc1OCCn1cc(/C=C2/SC(=S)NC2=O)c2ccccc21	none
CCS(=O)(=O)N1CCN=C1SCc1cccc2ccccc12	VACV E9 pol inh 28.8
O=C(O)c1ccc(CSCc2c(F)cccc2Cl)o1	none
Cc1cc(C)c2c(=O)cc(-c3ccccc3Cl)oc2c1	none
CCOP(=S)(OCC)C1(Nc2ccc(C)cc2)CCCCC1	none
COC(=O)c1c2c(n3cc4ccccc4cc13)C(=O)c1ccccc1C2=O	none
O=C1NC(=S)S/C1=C/c1cccnc1	none
Cc1ccc2c3c(ccc2n1)NC1=C(C(=O)CCC1)C3c1ccc(O)cc1 (configuration not stated)	none
O=C(O)c1ccccc1-c1nc2ccccc2s1	none
Clc1ccc(C=NCc2ccc(-c3cccs3)s2)cc1	none
CSCCC(C(=O)O)N1C(=O)CSC1=S (configuration not stated)	none
CC1CCCC(C)N1CCNc1nc2ccccc2c2nc(-c3ccccc3)nn12 (configuration not stated)	VACV E9 pol inh 58.9
C=CCN(CC=C)c1nn[nH]n1	VACV E9 pol inh 60
O=C(Nc1ccc(Cl)cc1Cl)c1cc2nc3c(c(C(F)(F)F)n2n1)CCc1ccccc1-3	none
Cc1cc(Nc2ccccc2)n[nH]1	none
CC(C)(C)NC(=O)N1CCN(c2nc(-c3ccccc3)ns2)CC1	VACV E9 pol inh 66.5
N#Cc1ccc(-c2ccc3c(c2)OCCO3)[nH]c1=S	none
CN(C)CCc1cc2c(c3c1ccc1ccccc13)OCO2	VACV E9 pol inh 11.1
C=C1c2cc(CC)ccc2NC(=O)N1c1ccccc1	none
Cc1ccc(/C=C2\CC/C(=C\c3ccc(C)o3)C2=O)o1	none
O=C1/C(=C\c2ccc(Br)o2)CC/C1=C/c1ccc(Br)o1	VACV E9 pol inh 19.3
O=C(c1ccc(Cl)cc1)N(Cc1ccc(Cl)cc1)C1CCS(=O)(=O)C1 (configuration not stated)	none
CCOC(=O)c1[nH]ncc1Sc1ccc(Cl)cc1	none
O=C(NCc1ccccc1)c1cc(C(=O)C2CCCCC2)c[nH]1	none
COC(=O)C(NC(=O)Nc1ccccc1)C(C)C (configuration not stated)	none
N=C1c2ccccc2CN1c1ccc2c(c1)OCCO2	none
c1nc(N2CCCCCC2)c2ccsc2n1	none
c1ccc2cc(CNCCc3ccc4c(c3)OCO4)ccc2c1	none
CCC1c2ccc(C)n2CCN1C(=O)NC12CC3CC(CC(C3)C1)C2 (configuration not stated)	none
O=C(CCCC(=O)Nc1ccc(F)cc1)Nc1ccc(F)cc1	none
CCN1C(=O)/C(=C\c2ccc(NC(=O)c3ccccc3Br)cc2)SC1=S	none
O=C(C1CCC1)N1CCN(c2cc(C(F)(F)F)nc3ccccc23)CC1	none
O=C(/C=C1/Sc2ccccc2N(Cc2ccc(F)cc2)C1=O)N1CCCC1	none
COc1ccc2nc(C)c3c(c2c1)OC(C)C3 (configuration not stated)	none
CCOC(=O)c1cc2c(=O)n3ccccc3nc2n(C)c1=NC(=O)/C=C/c1ccccc1	none
Oc1ccc(Cl)cc1	none
O=C(NCCCN1CCOCC1)c1ccccc1	none
c1ccc(CCn2c3ccccc3c3nc4ccccc4nc32)cc1	none
O=C(O)CSc1nnc(-c2ccc(Cl)cc2Cl)n1Cc1ccco1	none
Cc1ccnc(NC(=O)c2cccs2)c1	none
OCc1nc(-c2ccccc2)n2ccccc12	none
CSCCC(C(=O)O)n1c(O)c(/C=C2\C=Nc3ccccc32)sc1=S (configuration not stated)	VACV E9 pol inh 78
O=C1/C(=C/C2CCCCC2)CCCc2ccccc21	none
Cc1nc(N=C(N)N)nc2ccccc12	none
CCOc1ccc(/C(O)=C/C(=O)C(=O)OC)cc1	none
O=C(Cc1cn(Cc2cccc(Cl)c2)c2ccccc12)Nc1nc2ccccc2s1	none
CC(CNC(=O)c1ccccc1)C(=O)OCC(=O)[C@@]12OC(C)(C)O[C@@H]1CC1C3CCC4=CC(=O)C=C[C@]4(C)[C@@]3(F)[C@@H](O)C[C@@]12C (some centres not stated)	none
CSc1ncc(Cl)c(C(=O)N(Cc2ccccc2)c2ccccn2)n1	none
COc1ccc2c(C)nc(/N=C(\N)NC(C)=O)nc2c1	VACV E9 pol inh 53.6
CC(=O)NC(C)(C)C(=O)N1CCCC1C(=O)NC(C)(C)C(=O)NC(C)C(=O)NC(C)(C)C(=O)NC(C)C(=O)NC(CCC(N)=O)C(=O)NC(C)(C)C(=O)NC(C(=O)NC(C)(C)C(=O)NCC(=O)NC(CC(C)C)C(=O)NC(C)(C)C(=O)N1CCCC1C(=O)NC(C(=O)NC(C)(C)C(=O)NC(C)(C)C(=O)NC(CCC(=O)O)C(=O)NC(CCC(N)=O)C(=O)NC(CO)Cc1ccccc1)C(C)C)C(C)C (configuration not stated)	none
Cc1c(C(=O)O)oc2ccccc12	none
CN1C(=O)/C(=C/c2cn(CC(=O)N3CCOCC3)c3ccccc23)C(=O)NC1=S	none
CCC(=O)O[C@@H](O[P@](=O)(CCCCc1ccccc1)CC(=O)N1C[C@H](C2CCCCC2)C[C@H]1C(=O)O)C(C)C	none
CCS(=O)(=O)N1CCN=C1SCc1ccccc1C	VACV E9 pol inh 78.5
Oc1ccc(Br)cc1C=Nc1cc2c(cc1Br)OCCO2	none
CC(=O)Oc1ccccc1C(=O)NCC1CCCO1 (configuration not stated)	none
Cc1cc(N)c2ccccc2[n+]1CCCCCCCCCC[n+]1c(C)cc(N)c2ccccc21	VACV E9 pol inh 35
O=c1c2ccccc2nc(SCc2c(F)cccc2F)n1Cc1ccccc1	VACV E9 pol inh 76
NC(Cc1ccccc1F)C(=O)O (configuration not stated)	none
CN(C)C=Nc1ncc2c([nH]c3ccccc32)c1C#N	VACV E9 pol inh 89
CCc1ccc(N2Cc3ccccc3C2=N)cc1	none
CCSc1nc(C)c2cc(OC)ccc2n1	none
COc1cc2ccc3c(CCN(C)C)cc(OC)c(OC)c3c2cc1OC	VACV E9 pol inh 60.9
COc1ccc2c(c1C)CCC(C1(O)C(=O)N(C)c3ccccc31)C2=O (configuration not stated)	none
CC(Oc1ccc(-c2ccccc2)c(F)c1)c1ccnc(N)n1 (configuration not stated)	none
O=C(Nc1nnc(SCc2cccc(F)c2)s1)c1ccccc1	none
O=C1NC(=S)S/C1=C\c1ccccc1C(F)(F)F	none
O=S1(=O)CCC(N=Cc2ccc(-c3cccc(C(F)(F)F)c3)o2)C1 (configuration not stated)	none
COc1cccc2sc(NC(=O)c3ccccc3Cl)nc12	none
CC12CN3CC(C)(CN(C1)C3C1C(=O)Nc3ccccc31)C2 (configuration not stated)	none
CCC(=O)Nc1nc2c(C)c(C)ccc2s1	none
Cc1ccc(/C=C2/C=CC(=O)O2)o1	VACV E9 pol inh 82.4
Cc1ccnc(NC(=O)c2cc(-c3ccc(C)c(C)c3)n[nH]2)c1	none

Screening data from PubChem BioAssay.
